# Screening data from PubChem BioAssay.
# TSHR ag – TSH receptor (human) agonism. HEK293-CNG-TSHR cells (CNG channel as cAMP sensor), membrane potential dye, cAMP. Potency, µM (doses to about 57.1 µM), inactives show at the top dose activation, most hits filed as activators. 0.48% of 73,000 active; active means well fitted activation curve with a large enough effect in the main read-out, with a control signal flat, not every such curve was filed as active; inconclusive means small, poorly fitted or top-dose-only effect, or a change in a side signal; inactive means no such curve, though single readings can be large or run the other way; % of control where 0% means no effect;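 further: the control signal comes from parental cells without the receptor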
#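 HEK 293 cells stably expressing TSHR and a modified CNG channel, with CNG-only parental cells as counterscreen, were preloaded 60 min at room temperature with membrane potential dye containing 100 uM RO 20-1724. Compound exposure was 30 min, and depolarization was read as fluorescence at 590 nm.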
# HEK293 cAMP cs – parental HEK293 cAMP activation (counter-screen); parental HEK293 CNG cAMP sensor, membrane potential fluorescence; Potency, µM (top dose mostly 57.1 µM), inactives show at the top dose activation, hits mostly activators; 2.5% of 73,000 active; AID 938; further: % of control where 0% means no effect; nearly all actives have a fitted effect of over 55% in size
#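 Parental HEK 293 cells stably expressing a modified CNG channel (no TSHR) report cAMP rise as membrane depolarization. Membrane potential dye with 100 uM RO 20-1724 was loaded for 60 min at room temperature, then compound added for 30 min; fluorescence read at 590 nm.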
# GBA mod – alters purified human glucocerebrosidase activity; P04062; purified enzyme, resorufin glucoside fluorescence (screen aimed at inhibitors), 20 min; Potency, µM; 1.1% of 48,000 active; in the data active means potency below about 15 µM; inconclusive means mostly about 16 µM to 33 µM;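 further: the screen sought inhibitors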
#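 Normal human glucocerebrosidase (0.2 nM final) was assayed with resorufin β-D-glucopyranoside (30 uM final) in 50mM citric acid/KH2PO4, 10mM sodium taurocholate, 0.01% tween-20, pH 5.9. Compounds were titrated; fluorescence (Ex 548, Em 600) read after 20 min at RT.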
# ERK AVP inh – inhibitors of vasopressin-stimulated ERK signaling pathway; HEK293-V1b, vasopressin-stimulated pERK AlphaScreen; Potency, µM (highest dose often 57.5 µM), without a hit: at the highest dose activity, negative = inhibition, hits mostly inhibitors; 0.99% of 72,000 active; further: on the % scale 0 is the no-effect control and ±100 the full control effect; nearly all actives have a fitted effect of over 55% in size
#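 HEK293 cells stably expressing V1b receptor, preincubated 30 min at 37 °C with compound, then stimulated 5 min with 25 nM vasopressin. Phospho-ERK by AlphaScreen SureFire after 5 h RT; normalized to DMSO and vasopressin; AC50 by Hill fit.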
# FLuc inh – blocks Photinus pyralis firefly luciferase activity | P08659 | purified firefly luciferase, luminescence, 8 min | Potency, µM (doses to about 57.1 µM), inactives show top-dose activity change, negative = inhibition, most hits filed as inhibitors | 2.2% of 72,000 active | AID 411; further: on the % scale 0 is the no-effect control and ±100 the full control effect; nearly all actives have a fitted effect of over 40% in size
# Target sequence (P08659 whole entry, looked up): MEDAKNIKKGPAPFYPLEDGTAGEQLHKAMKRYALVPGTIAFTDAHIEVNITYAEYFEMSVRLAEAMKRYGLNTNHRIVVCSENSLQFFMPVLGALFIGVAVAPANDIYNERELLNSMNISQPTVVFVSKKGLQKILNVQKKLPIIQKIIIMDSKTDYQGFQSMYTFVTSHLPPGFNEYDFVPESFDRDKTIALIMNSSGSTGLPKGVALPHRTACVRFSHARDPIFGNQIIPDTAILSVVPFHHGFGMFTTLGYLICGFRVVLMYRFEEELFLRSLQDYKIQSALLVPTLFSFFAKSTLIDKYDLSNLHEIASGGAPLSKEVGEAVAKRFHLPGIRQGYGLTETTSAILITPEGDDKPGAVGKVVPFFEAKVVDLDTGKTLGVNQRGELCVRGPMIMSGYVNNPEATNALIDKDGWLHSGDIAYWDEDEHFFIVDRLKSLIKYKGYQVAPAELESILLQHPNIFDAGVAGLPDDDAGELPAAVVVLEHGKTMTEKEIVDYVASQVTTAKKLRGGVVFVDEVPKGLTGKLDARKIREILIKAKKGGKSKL
#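 Inhibition of light generation by firefly luciferase from ATP and luciferin was profiled with concentration-response curves per sample, ATP held at 10 uM within the enzyme's linear range. Plates were read by luminescence after an 8-minute ambient incubation.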
# Bst PK mod – alters activity of Bacillus stearothermophilus pyruvate kinase. purified pyruvate kinase, luminescence ATP production; ribose 5-phosphate activator present at AC10. Potency, µM. 1.2% of 51,000 active; in the data active means potency below about 11 µM; inconclusive means mostly about 12 µM to 25 µM;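 the screen sought inhibitors and activators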;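 further: scaled between full activation by ribose 5 phosphate and full inhibition by luteolin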
# * = called active by the depositor; i = inactive; ? = inconclusive; nt = no result given; ! = not active in a repeat; [ ] = another dose, or the depositor's remark. The list is not random: actives were taken first. Their share in the collection is about 6.1%. Unless noted, the call rests on the fitted dose curve; in most records, active means well fitted curve in the direction sought with a large enough effect; inconclusive means small, poorly fitted or top-dose-only effect, or another doubt; inactive means no such curve, though single readings can be large; an effect the other way counts as inactive or inconclusive. Potency means the concentration at half of the fitted maximal effect.
SMILES,TSHR ag,HEK293 cAMP cs,GBA mod,ERK AVP inh,FLuc inh,Bst PK mod
COc1ccc(CNC(=O)Nc2cccc(C)c2)cc1,-6%,14%,>77,-1%,-5%,>57
CN(C)c1nc(N2CCCCC2)nc(N2CCCCC2)n1,0%,8%,nt,1%,1%,nt
O=C(Nc1cccc(Cl)c1N1CCCC1)c1ccc(Br)o1,?,25µM*,>77,24%,1%,>57
O=C(CSc1nnc(Cn2nnc3ccccc32)o1)N(Cc1ccc(F)cc1)c1ccccc1,?,16µM*,i,-12%,1%,>57
C[C@@]12C=CC(=O)C=C1CC[C@H]1[C@H]3CC[C@](O)(C(=O)CO)[C@]3(C)CC(=O)[C@@H]12,-11%[25.6 µM],4%[25.6 µM],nt,6%[25.7 µM],6%[25.5 µM],nt
COc1ccc(-c2cn3c(C)c(C(=O)Nc4cccc(C)n4)sc3n2)cc1,18%,18%,>77,-13%,-23%,nt
N[C@@H](C(=O)O)c1ccc(C(=O)O)c(O)c1,2%,7%,nt,6%,-1%,nt
COCn1c2ccccc2c2nnc(C(=O)O)nc21,1%[11.4 µM],0%[11.4 µM],nt,11%[11.5 µM],nt,nt
Cc1cc(C(=O)CN2C(=O)c3ccccc3C2=O)c(C)n1Cc1cccs1,3%,2%,>77,-2%,7.9µM*,11*
O=C(NCc1ccccc1)c1c(F)c(F)c(F)c(F)c1F,?,?,>77,-15%,3%,>57
COC(=O)NC(CC(C)=O)c1cccc(F)c1 (stereo not given),10%[11.4 µM],1%[11.4 µM],nt,17%[11.5 µM],nt,nt
CCOC(=O)c1ccc(Oc2cc(C)nc(SC)n2)cc1,?,3.2µM*,nt,9%,2%,nt
CCN1C(=O)c2cccc3c(S(=O)(=O)Nc4ncccc4C)ccc1c23,10%,10%,>77,25µM*,-10%,>57
Nc1ncnc2c1ncn2[C@H]1O[C@@H](CO)[C@@H](O)[C@H]1N,-1%[11.4 µM],2%[11.4 µM],nt,4%[11.5 µM],0%[11.4 µM],nt
O=C(O)C[C@@H](C(=O)O)C1c2ccccc2-c2ccccc21,?,?,nt,-14%[11.5 µM],1%[11.4 µM],nt
CCOc1ccccc1N1CCN(S(=O)(=O)CC)CC1,5%,-1%,nt,-15%,-2%,nt
CCN1c2ccccc2-c2nc3ccccc3n2C1c1ccncc1 (stereo not given),?,20µM*,>77,19%,0%,>57
CCCN(CCC)S(=O)(=O)c1cc(Br)cc2c1N(C(=O)CC)CC2,?,25µM*,>77,-14%,0%,>57
N#CC1=C(N)C(C#N)(C#N)C2(CCC3(CC2)OCCO3)C2CC3(CC=C12)OCCO3 (stereo not given),-3%,-10%,>77,-17%,1%,>57
COc1ccccc1CNc1ccnc(-c2ccc3c(c2)OCO3)n1,nt,24%,nt,?,-3%[2.29 µM],nt
Cc1cc(NC(=O)c2sc(Nc3cccc(C(F)(F)F)c3)nc2N)no1,-31%,-28%,12*,?,-2%,nt
Nc1ccn([C@@H]2O[C@H](COC(=O)C34CC5CC(CC(C5)C3)C4)[C@@H](O)[C@@H]2O)c(=O)n1,-1%[11.4 µM],-1%[11.4 µM],nt,-2%[11.5 µM],3%[11.4 µM],nt
CCOC(=O)C1=C(CS(=O)(=O)c2ccc(F)c(C)c2)NC(=O)NC1c1ccc(O)c(O)c1 (stereo not given),?,?,nt,25µM*,-5%,nt
Brc1ccc(C2=Nn3c(nnc3-c3n[nH]c4c3CCC4)SC2)cc1,?,13µM*,?,-7%,1%,>57
CCOC(=O)OCC1OC(C#Cc2ccccc2)C=CC1Oc1cccc(N(C)C)c1 (stereo not given),17%[11.4 µM],24%[11.4 µM],nt,24%[11.5 µM],nt,nt
SMILES,TSHR ag,HEK293 cAMP cs,GBA mod,ERK AVP inh,FLuc inh,Bst PK mod
O=c1c[n+](CC[n+]2cc(=O)o[nH]2)[nH]o1,0%[11.4 µM],-4%[11.4 µM],nt,5%[11.5 µM],1%[11.4 µM],nt
COC(=O)c1ccc(COC(=O)C23CC4CC(CC(O)(C4)C2)C3)o1,25µM*,7%,>77,1%,-2%,>57
CCc1cccc(Nc2cc(C)nc3ncnn23)c1,?,?,nt,-2%,-1%,nt
Cc1ccc(-c2nnn(CC(=O)N(Cc3cccs3)C(C(=O)NC(C)(C)C)c3ccco3)n2)o1 (stereo not given),?,1µM*,nt,-24%,-1%,>57
OC1(c2cccc(C(F)(F)F)c2)CCN(c2ncnc3c2[nH]c2ccc(F)cc23)CC1,-5%,-3%,nt,25µM*,1%,nt
O=C(Nc1ccc2nsnc2c1)c1cccs1,15%,14%,>77,36%,-4%,>57
COc1ccc(C)cc1NC(=O)CN(Cc1nnc(-c2ccc(Cl)cc2)o1)C1CCCC1,?,16µM*,>77,-20%,-3%,4.7*
Cc1nc(NCc2ccc3c(c2)OCO3)c2oc3ccccc3c2n1,?,?,>77,?,1%,>57
N#Cc1nc(COc2ccc(F)cc2)oc1N1CCC(Cc2ccccc2)CC1,?,4µM*,>77,17%,3%,>57
Cc1occc1-c1nc(-c2ccccn2)no1,4%,0%,nt,-14%,13µM*,nt
COc1ccc(-c2nc3cnc(N4CCNCC4)nc3n(CCc3ccccc3)c2=O)cc1,-5%,-26%,nt,34%,2%[11.4 µM],nt
O=C(c1ccccc1C(=O)N1CCN(c2ccc(F)cc2)CC1)N1CCN(c2ccc(F)cc2)CC1,-11%,11%,>77,40µM*,0%,>57
Cn1c(=O)c2c(nc(CN3CCc4ccccc4C3)n2CCc2ccccc2)n(C)c1=O,?,5µM*,>77,3%,4%,>57
O=C(COc1ccc(Cl)cc1Cl)Nc1ccc(Cl)cn1,?,?,nt,28%,1.3µM*,nt
CCN(CC)S(=O)(=O)c1cccc(-c2nnc(SC(C)C#N)n2Cc2ccccc2)c1 (stereo not given),?,25µM*,>77,-22%,4%,>57
O=C(NC1=NCCS1)c1ccc(OCC2CCCO2)cc1 (stereo not given),12%,-3%,?,12%,25µM*,nt
O=C(O)CCCC(=O)Nc1cccc(-c2nc3ccccc3[nH]2)c1,0%,4%,>77,-1%,20µM*,nt
O=C(Nc1ccc(CN2CCOCC2)cc1)c1cc2ccccc2o1,10%,14%,>77,25µM*,13µM*,i
O=C(Nc1cccc(-c2cn3cccnc3n2)c1)c1ccco1,4%,8%[2.29 µM],nt,12%,-16%,nt
COc1ccc(C2C(C(=O)N3CCC(C)CC3)c3ccccc3C(=O)N2C)cc1 (stereo not given),?,?,>77,15%,3%,>57
COc1ccc(C)cc1NC(=O)CSc1nnc(-c2cc3cccc(OC)c3o2)n1N,?,16µM*,>77,-7%,-1%,>57
CN(C)c1ccc(-c2ccc3ncnc(NCc4ccccc4)c3c2)cc1,?,-53%,nt,13µM*,1%[2.29 µM],nt
COC(=O)C1CC1C(NC(=O)[C@@H]1CCCN1)c1ccccc1 (stereo not given in full),6%,9%,nt,17%,nt,nt
CCc1cc2c(nc1CC)CCN(CC/C(C)=N/OC[C@@H](C)[C@H](OCc1ccccc1)C(C)C)C2,3%[11.4 µM],-3%[11.4 µM],nt,11%[11.5 µM],-1%[11.4 µM],nt
CC(=O)c1cccc(NC(=O)Nc2ccc(C(=O)N3CCOCC3)cc2)c1,-9%,-6%,>77,-1%,13µM*,nt
